A selection: hits, their analogues and other compounds. The true share with any hit is near 1.6%.
KCNQ2 enhance: potentiators of rat KCNQ2 potassium channel. O88943. CHO-K1 KCNQ2, FluxOR thallium flux fluorescence; stronger effect = higher value. B-score at 10 µM. hit rate 0.54% among 310,000. AID 2239;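 active = fluorescence ratio B-score at least 3 SD of library B-scores, with initial fluorescence B-score within 3 of them, cut at about 5.3 in these data; same plate scores as AID 2156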;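 also: B-score of peak minus minimum over baseline fluorescence ratio after K+ and Tl+ stimulus; positive B-score means potentiation of KCNQ2 with more thallium influx and brighter signal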
KCNQ2 block: blocks the rat KCNQ2 potassium channel; O88943; CHO-K1 KCNQ2, FluxOR thallium flux, 20 min; stronger effect = lower value; B-score at 10 µM; hit rate 1.1% among 310,000;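 active = fluorescence ratio B-score at most minus 3 library SDs, with starting brightness B-score within 2 library SDs, cut at about -5.5 in these data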
KCNQ2 inh conf: confirmation of rat KCNQ2 potassium channel inhibitors | shares compounds with KCNQ2 block | hit rate 57% among 1,000 | activity change, negative = inhibition, % at 10 µM | AID 493025 | KCNQ2-expressing cells, thallium flux, inhibition; stronger effect = lower value;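 also: 0% = vehicle wells and values are ratio percent relative to vehicle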
KCNQ1 spec: KCNQ2 inhibitor that also affects human KCNQ1 channel; hit rate 15% among 1,000; shares compounds with KCNQ2 block; AID 493026; KCNQ1-expressing cells, FluxOR thallium flux fluorescence; stronger effect = lower value; activity change, negative = inhibition, % at 10 µM;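 active = activity change at least 3 SD of negative controls below their mean in both duplicate wells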;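 also: CHO cells stably transfected with KCNQ1 and depolarized by potassium stimulus; peak minus minimum fluorescence over baseline after thallium addition; 0% = vehicle negative control and -100% = blank without thallium stimulus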
CHO parental ctr: counter-screen for KCNQ2 inhibitors: effect in parental CHO cells; shares compounds with KCNQ2 block; thallium flux counter-screen; stronger effect = lower value; activity change, % at 10 µM; hit rate 14% among 1,000; AID 493029;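 also: 0% = vehicle negative controls with stimulus buffer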
KCNQ2 patch conf: rat KCNQ2 inhibition confirmed by electrophysiology. shares compounds with KCNQ2 block. KCNQ2-expressing cells, automated patch clamp current. calls only at 10 µM. hit rate 49% among 550
Kir21 conf inh: confirmation of mouse Kir2.1 potassium channel inhibitors; shares compounds with KCNQ2 enhance; Tl flux remaining, % of negative control (stronger effect = lower value), % at 10 µM; hit rate 41% among 2,300; AID 2032; Kir2.1-expressing cells, FluxOR thallium flux fluorescence; stronger effect = lower value;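 active = Primary-screen hit whose thallium flux fell at least 3 control SD below untreated wells in both duplicates, with normal baseline fluorescence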;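 also: 0% = blank wells without stimulus and 100% = stimulated no-compound controls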
HEK293 ctr: counter-screen for Kir2.1 inhibitors: effect in parental HEK293 cells; shares compounds with KCNQ2 enhance; FluxOR thallium flux fluorescence; 0% = unstimulated blank wells; FluxOR signal as % of negative control (100 = no effect), % at 10 µM; hit rate 19% among 2,300;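 active = dye signal at least 3 control SD above or below untreated wells in both duplicates, raw fluorescence within 3, either direction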;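 also: percent is based on the flux ratio of peak minus minimum fluorescence over baseline F0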
CHO-K1 ctr: alters thallium flux in parental CHO-K1 cells, KCNQ2 counter-screen; activity increase over 3SD of controls, % at 10 µM; FluxOR thallium flux fluorescence; zero = vehicle mean+3SD, 100% = vehicle-minus-blank window; AID 2282; hit rate 43% among 1,200; shares compounds with KCNQ2 enhance;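 active = signal rise of at least 3 SD above the untreated control mean, in both duplicate wells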;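 also: counter screen of KCNQ2 potentiator hits so any rise reflects channel-independent effects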
KCNQ1 sel pot: tests whether KCNQ2 potentiators also act on human KCNQ1; shares compounds with KCNQ2 enhance; CHO KCNQ1 stable, FluxOR thallium flux fluorescence; beyond 3SD, as % of vehicle-control signal; activation over 3SD threshold, % at 10 µM; hit rate 28% among 1,200; AID 2283;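 active = fluorescence ratio rise of at least 3 SD of vehicle wells above their mean, in both replicate wells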;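 also: 0% = vehicle mean plus 3 SD and 100% = vehicle minus unstimulated blank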
KCNQ2 pot confirm: rat KCNQ2 channel potentiator confirmation | shares compounds with KCNQ2 enhance | CHO-KCNQ2 cells, FluxOR thallium flux fluorescence | hit rate 68% among 1,200 | potentiation, less the hit threshold, % at 10 µM | AID 2287;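 active = fluorescence ratio rising 3 SD or more over the vehicle control mean in both replicates, plus primary screen hit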;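 also: peak minus minimum thallium fluorescence divided by baseline after K/Tl stimulus; 0% = vehicle mean plus 3 SD and 100% = vehicle minus unstimulated blank difference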
Kir2-1 sel: selectivity of KCNQ2 potentiators: effect on mouse Kir2.1. AID 2345. shares compounds with KCNQ2 enhance. HEK293 Kir2.1, FluxOR thallium flux fluorescence. hit rate 2% among 1,200. activity over 3SD threshold, % at 10 µM;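 active = fluorescence ratio rise of at least 3 SD above the vehicle-control mean, seen in both replicates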;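 also: 0% = vehicle mean plus 3 SD and 100% = vehicle minus no-stimulus blank window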
KCNQ2 W236L pot: rat KCNQ2 W236L mutant potentiation by KCNQ2 potentiators | shares compounds with KCNQ2 enhance | CHO KCNQ2-W236L, automated patch clamp current | current increase over 3SD of negative controls (%), stronger effect = higher value, % at 25 µM | hit rate 10% among 940;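 active = current increase at least 3 SD of the untreated controls above them in both duplicate recordings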
* hit, by the source's call; i = inactive; / = no result given. Unless noted, no rule for the calls is given here.

SMILES	KCNQ2 enhance	KCNQ2 block	KCNQ2 inh conf	KCNQ1 spec	CHO parental ctr	others
Cc1cccc(CCNCc2cc3cccc(C)c3[nH]c2=O)c1	1.1	i	/	/	/	Kir21 conf inh=52%*;HEK293 ctr=i
O=C(Cn1ncc2c3ccccc3n(Cc3cccc(Cl)c3)c2c1=O)N1CCC2(CC1)OCCO2	13*	i	/	/	/	Kir21 conf inh=i;HEK293 ctr=i;CHO-K1 ctr=109*;KCNQ1 sel pot=-18;KCNQ2 pot confirm=58*;Kir2-1 sel=-28;KCNQ2 W236L pot=i
Cc1nc2ccccc2c(=O)n1-c1ccc(Br)cn1	/	i	/	/	/
CCCCn1c(=O)c(C(=O)NCCc2ccccc2)c(O)c2ccccc21	/	i	/	/	/
O=[N+]([O-])c1cccc(CN2CCN(Cc3ccc(Br)cc3)CC2)c1	/	i	/	/	/
O=c1cccc2n1CC1CC2CN(Cc2c(F)cccc2Cl)C1 (stereo not drawn)	0.97	i	/	/	/
Cc1cccnc1-n1c(C)nc2ccccc2c1=O	0.29	i	/	/	/
Oc1ccc(-[n+]2c(-c3ccccc3)cc(-c3ccccc3)cc2-c2ccccc2)cc1	-6.9	-6.9*	-27%*	i	i	Kir21 conf inh=44%*;HEK293 ctr=74%*
CCN(CC)c1ccc(CC2C(=O)N(C)C(=O)N(C)C2=O)cc1	/	i	/	/	/
CN[C@@H]1C[C@@H](c2ccc(Cl)c(Cl)c2)c2ccccc21	/	i	/	/	/	Kir21 conf inh=28%*;HEK293 ctr=i
CCOC(C[n+]1c(-c2ccccc2)cc(C)cc1-c1ccccc1)OCC	0.69	i	/	/	/
O=C1C(=O)c2cccc3cccc1c23	/	i	/	/	/
C=CCn1c(=O)c(C=Nc2c(OC)cccc2[N+](=O)[O-])c(O)n(CCCC)c1=O	/	i	/	/	/
CN=C1CN(O)C(c2ccccc2)=c2cc(Cl)ccc2=N1	/	i	/	/	/
COc1cc(/C=C2/C(=O)NC(=O)N(c3ccccc3)C2=O)ccc1O	0.42	i	/	/	/
COc1ccc(CNCCc2c[nH]c3ccccc23)c(OC)c1C	0.92	i	/	/	/	Kir21 conf inh=46%*;HEK293 ctr=i
CCCCCCCSc1cc(OC)c(CCNC)cc1OC	-7.4	-7.4*	-31%*	i	i	KCNQ2 patch conf=i;Kir21 conf inh=20%*;HEK293 ctr=i
CC(=O)c1c(C)n(CCCOC(C)C)c2ccc(O)cc12	0.2	i	/	/	/
CN1C(=O)NC(=O)[C@]2(Cc3ccccc3N3CCN(c4ccccc4)CC32)C1=O (stereo partly drawn)	/	i	/	/	/
CN1CC2=CC(O)CC3Oc4c(O)ccc(c4[C@]23C)C1 (stereo partly drawn)	1.6	i	/	/	/
O=C(Nc1ccccc1)OC1CN=C(N[N+](=O)[O-])NC1 (stereo not drawn)	0.12	i	/	/	/
COc1ccc(C2SCC(=O)Nc3c2c(C)nn3-c2ccccc2)cc1 (stereo not drawn)	0.6	i	/	/	/
NC(N)=N/N=C/c1cn(-c2ccccc2)nc1-c1cccs1	-11	-11*	i	i	i
